{"source": "PubChem BioAssay (NCATS)", "note": "Records with an inconclusive call do not appear. Where a call stands in place of a potency, no number is given. Active and inactive are the calls of the source. The call rests on the fitted dose curve; in most records, active means well fitted cell-killing curve with a large enough effect; inconclusive means small, poorly fitted or top-dose-only effect; inactive means flat fitted curve, though single readings scatter. Potency means the concentration at half of the fitted maximal effect."}
{"assay": "Cell Viability - Mesenchymal (AID 546);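 further: cells exposed to compound for 40 hours before reading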", "details": "mesenchymal cells viability, qHTS; series mostly up to 91.7 µM", "from_the_text": "NIH Chemical Genomics Center [NCGC]\nNIH Molecular Libraries Screening Centers Network [MLSCN]\nNational Institutes of Environmental Health Sciences [NIEHS]\nNational Toxicology Program [NTP]\nWe have developed a 1536-well cell-based assay for quantitative high throughput screening (qHTS) against a number of cell lines to determine in vitro cytotoxicity of small molecules. This particular assay uses the kidney mesenchymal cell line which is derived from normal human renal glomeruli.\nNCGC Assay Protocol Summary:\nThe CellTiter-Glo luminescent cell viability assay (Promega) is a homogeneous method to measure the number of viable cells in culture. The end point readout of this assay is based on quantitation of intracellular ATP, an indicator of metabolic activity, using the luciferase reaction. Luciferase catalyzes the oxidation of beetle Luciferin to oxyluciferin and light in the presence of ATP. The luminescent signal is proportional to amount of ATP present.\nUsing the CellTiter-Glo luminescent cell viability assay, the amount of cellular ATP was measured in the kidney mesenchymal cell line with complete culture medium following compound treatment for 40 hours. The assay was performed in opaque white Kalypsys 1536-well plates. In the screen, tamoxifen and doxorubicin were used as positive controls. Library compounds were measured for their ability to cause acute toxicity in the cell line, as reflected by a decrease in intracellular ATP levels, in a concentration-dependent manner. […] AC50 values were determined from concentration-response data modeled with the standard Hill equation.\nqHTS protocol for CellTiter Glo kidney mesenchymal cells cellular assay\n[Step] [Parameter] [Value] [Description]\n1. Reagent; 5 uL; 1000 kidney mesenchymal cells/well\n2. Time; 5 hr; 37 °C incubation\n4. Controls; 23 nL; Tamoxifen 0.34 uM to 100 uM & Doxorubicin 0.02 nM to 100 uM\n5. Time; 40 hr; 37 °C incubation\n6. Reagent; 5 uL; CellTiter Glo reagent\n7. Time; 20 min; Room Temperature\n8. Detection; Luminescence; Viewlux plate reader\nKeywords: cell viability, cytotoxicity, Kidney mesenchymal cell line, luminescence, NTPHTS, NTPHTS_NCGC, NIEHS, EPA, DSSTox, MLSMR, MLSCN, NIH Roadmap, qHTS, NCGC"}
{"smiles": "[O-][Cl+2]([O-])O", "Potency": "inactive"}
{"smiles": "CC(=O)[O-].CC(=O)[O-].CC(=O)[O-].[Cr+3]", "Potency": "inactive"}
{"smiles": "CCN(CC)CCO", "Potency": "inactive"}
{"smiles": "O=[N+]([O-])c1ccccc1CCl", "Potency": "inactive"}
{"smiles": "Clc1cccc(Cl)c1", "Potency": "inactive"}
{"smiles": "CCCC[N+](=O)[O-]", "Potency": "inactive"}
{"smiles": "O=[N+]([O-])c1c(Cl)c(Cl)c(Cl)c(Cl)c1Cl", "Potency": "inactive"}
{"smiles": "O=C(O)C(Cl)(Cl)Br", "Potency": "inactive"}
{"smiles": "Clc1cccc2ccccc12", "Potency": "inactive"}
{"smiles": "O=[N+]([O-])c1cccc2c([N+](=O)[O-])cccc12", "Potency": "inactive"}
{"smiles": "CCCCCCCCCCCCCl", "Potency": "inactive"}
{"smiles": "CN(C)C(=O)Nc1ccc(Cl)cc1", "Potency": "inactive"}
{"smiles": "COc1c(C(C)(C)C)cc([N+](=O)[O-])c(C)c1[N+](=O)[O-]", "Potency": "inactive"}
{"smiles": "c1ccc(Nc2ccc(Nc3ccccc3)cc2)cc1", "Potency": "inactive"}
{"smiles": "CC[N+](=O)[O-]", "Potency": "inactive"}
{"smiles": "CC(C)(Cl)Cl", "Potency": "inactive"}
{"smiles": "CCOP(=S)(OCC)SCCSCC", "Potency": "inactive"}
{"smiles": "O=C(O)c1cccc(Cl)c1", "Potency": "inactive"}
{"smiles": "Oc1ccc(Cl)c(Cl)c1Cl", "Potency": "inactive"}
{"smiles": "Cc1cc(-c2ccc(N)c(C)c2)ccc1N", "Potency": "inactive"}
{"smiles": "O=NN1CCCCC1", "Potency": "inactive"}
{"smiles": "CCOP(=S)(OCC)Oc1nc(Cl)c(Cl)cc1Cl", "Potency": "inactive"}
{"smiles": "Oc1cc(Cl)cc(Cl)c1", "Potency": "inactive"}
{"smiles": "ClP(Cl)(Cl)(Cl)Cl", "Potency": "inactive"}
{"smiles": "Cc1cnc[nH]1", "Potency": "inactive"}
{"smiles": "ClCCBr", "Potency": "inactive"}
{"smiles": "Nc1ccc(Cc2ccc(N)cc2)cc1", "Potency": "inactive"}
{"smiles": "O=C(O)C(Cl)Br", "note": "(stereo not given)", "Potency": "inactive"}
{"smiles": "C=CC(=O)OCCN(C)C", "Potency": "inactive"}
{"smiles": "c1ccc(N=NNc2ccccc2)cc1", "Potency": "inactive"}
{"smiles": "Cc1ccccc1[N+](=O)[O-]", "Potency": "inactive"}
{"smiles": "BrC(Br)Br", "Potency": "inactive"}
{"smiles": "CCCCCOC(=O)c1ccccc1C(=O)OCCCCC", "Potency": "inactive"}
{"smiles": "CCCCOCC1CO1", "note": "(stereo not given)", "Potency": "inactive"}
{"smiles": "COc1cc(-c2ccc(N)c(OC)c2)ccc1N", "Potency": "inactive"}
{"smiles": "CC12CC1(C)C(=O)N(c1cc(Cl)cc(Cl)c1)C2=O", "note": "(stereo not given)", "Potency": "inactive"}
{"smiles": "Clc1cccc(Cl)c1Cl", "Potency": "inactive"}
{"smiles": "Nc1ccc(-c2ccc(N)c(Cl)c2)cc1Cl", "Potency": "31.6 µM (active)"}
{"smiles": "CCC#N", "Potency": "inactive"}
{"smiles": "Clc1ccc(C(Cl)(Cl)Cl)c(Cl)c1", "Potency": "inactive"}
